From PubChem BioAssay (NCI) come the findings set out here.

Some test systems named below: NCI-H23 lung; NCI-H226 lung; NCI-H322M lung; HOP-62 NSCLC; NCI-H460 lung; HOP-92 NSCLC; NCI-H522 lung; A549/ATCC NSCLC; 786-0 renal; COLO 205 colon; DU-145 prostate; MALME-3M melanoma; MDA-MB-231 breast; RXF 393 renal; SF-268 CNS; SF-295 CNS; SF-539 CNS; UACC-257 melanoma; M14 melanoma; K-562 leukemia.
Holding throughout (assay): NCI-60 one-dose screen, 48 h (100 = growth as untreated, 0 = no growth, -100 = all killed)
Settings in all cases: 10 µM unless noted

This is part of a sample that, as a whole, favours compounds with a hit. Of some 83,000 tested, about 20% had one in any assay.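 Method: cells in 96-well plates; compound added at one concentration; 48 h incubation; percent growth measured; values under 10 scored active.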 A number with no mark means an inactive call. Activity calls are given as the source filed them.

Turning to `C#CCC(C)(O)/C=C/C1=C(C)CCCC1(C)C` (centres undefined), the growth in the test on NCI-H23 lung was 94.5%; with NCI-H226 lung it was 85.4%; with NCI-H322M lung it was 99.4%; in the test with HOP-62 NSCLC it was 96.9%; in the test on NCI-H460 lung, 103%; with HOP-92 NSCLC it was 84%. Also, the growth is 75.5% with NCI-H522 lung; 69.8% with A549/ATCC NSCLC; 92.6% in the test with 786-0 renal; 113% in the test with COLO 205 colon; 103% with DU-145 prostate; 90% with MALME-3M melanoma. Further, the growth with MDA-MB-231 breast was 99.3%; with RXF 393 renal, 100%; in the test with SF-268 CNS, 95.6%; in the test with SF-295 CNS it was 95.4%; in the test with SF-539 CNS, 102%; with UACC-257 melanoma, 76.4%. In the test with M14 melanoma, the growth was 89.4%.
As to `COc1ccc(-c2n[nH]nc2-c2cc3ccccc3s2)cc1O`, the growth in the test on NCI-H23 lung is 27.9%; in the test on NCI-H226 lung, 51.6%; with NCI-H322M lung, 58.8%; with HOP-62 NSCLC, 24.1%; with HOP-92 NSCLC, 49.9%; in the test with NCI-H522 lung, -5.47% (active). The growth in the test on A549/ATCC NSCLC is 15%; with 786-0 renal, 33.6%; in the test on COLO 205 colon, 51.4%; in the test on DU-145 prostate it was 25.1%; in the test with K-562 leukemia, 5.55% (active); with MALME-3M melanoma it was 74.7%. For the same compound, the growth in the test with MDA-MB-231 breast was -3% (active); in the test on RXF 393 renal, 16.4%; in the test on SF-268 CNS, 37%; in the test with SF-295 CNS it was 26.9%; with SF-539 CNS, -13.4% (active); in the test on UACC-257 melanoma, 50.2%. In the test with M14 melanoma, the growth is 12.4%.
For `COc1cc(C(=O)/C=C/c2cc(-c3ccc4c(c3)OCO4)n[nH]2)cc(OC)c1OC`, the growth with NCI-H23 lung is 24.5%; with NCI-H226 lung, 38.1%; in the test on NCI-H322M lung, 19.3%; in the test on HOP-62 NSCLC, -22.7% (active); in the test on HOP-92 NSCLC, 73%; in the test with NCI-H522 lung it was 17.4%. Moreover, the growth in the test with A549/ATCC NSCLC is 28.8%; in the test on 786-0 renal, 12.8%; in the test with COLO 205 colon, 32.3%; with DU-145 prostate, 0.359% (active); in the test with K-562 leukemia, -17% (active); with MALME-3M melanoma, 68.5%. In addition, the growth with MDA-MB-231 breast was 30.6%; in the test on RXF 393 renal it was 1.1% (active); in the test with SF-268 CNS, -8.16% (active); with SF-539 CNS, -51.9% (active); in the test with UACC-257 melanoma it was 76.5%; in the test with M14 melanoma, 81.4%.
`O=C(NO)c1ccc(Cn2c(=O)n(CCc3ccc(O)cc3)c(=O)c3ccccc32)cc1`: the growth in the test with NCI-H23 lung is -8.51% (active); in the test with NCI-H226 lung, 82.5%; in the test with NCI-H322M lung it was 80.4%; with HOP-62 NSCLC, 68.1%; in the test with HOP-92 NSCLC it was 80%; with NCI-H522 lung, 7.74% (active). Further, the growth in the test on A549/ATCC NSCLC was 84.2%; in the test on 786-0 renal, 83.4%; in the test on COLO 205 colon, 19.6%; with DU-145 prostate, 42.1%; with K-562 leukemia, 24.9%; in the test on MALME-3M melanoma it was 39.3%. Further, the growth is 39.1% with MDA-MB-231 breast; 29.8% in the test on RXF 393 renal; 59.2% with SF-268 CNS; 79.1% with SF-295 CNS; 3.09% (active) with SF-539 CNS; 36.9% in the test with M14 melanoma.
For `COc1cc(NC(C)CN(CC(C)C)C(C)C)c2ncccc2c1` (centres undefined), the growth was 83.7% with NCI-H23 lung; 89.7% in the test with NCI-H226 lung; 100% in the test on NCI-H322M lung; 109% with HOP-62 NSCLC; 74.4% in the test on HOP-92 NSCLC; 101% in the test with NCI-H522 lung. Besides, the growth with A549/ATCC NSCLC is 105%; with 786-0 renal, 111%; with COLO 205 colon, 96.9%; with DU-145 prostate it was 106%; with K-562 leukemia, 98.1%; in the test on MALME-3M melanoma, 104%. Further, the growth is 81.1% with MDA-MB-231 breast; 113% in the test on RXF 393 renal; 94.7% with SF-268 CNS; 110% in the test on SF-295 CNS; 103% in the test with SF-539 CNS; 99.5% in the test on UACC-257 melanoma. The growth in the test with M14 melanoma is 102%.
For `COc1ccc2c(c1)c1nc3cc(C)c(C)cc3nc1n2CCN(C)C`, the growth in the test on NCI-H23 lung is 1.6% (active); with NCI-H226 lung it was 7.41% (active); in the test on NCI-H322M lung it was 3.67% (active); with HOP-62 NSCLC it was 20.3%; in the test with HOP-92 NSCLC, 41%; with NCI-H522 lung it was 6.94% (active). Besides, the growth was -75% (active) with A549/ATCC NSCLC; -60.8% (active) in the test with 786-0 renal; -23.8% (active) with COLO 205 colon; 11.9% in the test on DU-145 prostate; -2.38% (active) in the test on K-562 leukemia; -30.8% (active) with MALME-3M melanoma. For the same compound, the growth in the test on MDA-MB-231 breast is -2.89% (active); with RXF 393 renal, 13.2%; in the test with SF-268 CNS, 31.3%; in the test with SF-295 CNS, 4.6% (active); in the test on SF-539 CNS it was -13.2% (active); in the test on UACC-257 melanoma it was 8.99% (active). Also, the growth with M14 melanoma is 4.45% (active).
In the case of `COc1ccc(/C=C/C(=O)NCCO)cc1`, the growth was 96.6% in the test with NCI-H23 lung; 97.9% with NCI-H226 lung; 97.6% in the test with NCI-H322M lung; 87.7% in the test on HOP-62 NSCLC; 105% in the test on HOP-92 NSCLC; 82% in the test on NCI-H522 lung. For the same compound, the growth is 79.7% in the test on A549/ATCC NSCLC; 100% in the test with 786-0 renal; 112% in the test on COLO 205 colon; 102% with DU-145 prostate; 95.7% in the test with K-562 leukemia; 92.3% in the test with MALME-3M melanoma. Also, the growth in the test on MDA-MB-231 breast is 105%; in the test with RXF 393 renal it was 106%; with SF-268 CNS, 94.3%; in the test with SF-295 CNS, 98.3%; in the test with SF-539 CNS it was 94.9%; with M14 melanoma, 106%.
As to `Cc1csc(Nc2nc(-c3cccc(Br)c3)nc(C(Cl)(Cl)Cl)n2)n1`, the growth in the test on NCI-H23 lung is 85.6%; in the test with NCI-H226 lung, 110%; with NCI-H322M lung, -29.9% (active); with HOP-62 NSCLC, 34%; in the test on HOP-92 NSCLC, 51.2%; in the test on NCI-H522 lung it was 97.1%. In addition, the growth in the test on A549/ATCC NSCLC is 5.62% (active); with 786-0 renal it was 75.2%; in the test with COLO 205 colon it was 4.32% (active); in the test with DU-145 prostate it was -5.72% (active); in the test with K-562 leukemia, 84%; with MALME-3M melanoma, 98.8%. The growth in the test on MDA-MB-231 breast is 15.5%; in the test with RXF 393 renal, 20.2%; in the test on SF-268 CNS, 78.1%; in the test with SF-295 CNS it was 20.7%; in the test on SF-539 CNS, 41%; in the test on UACC-257 melanoma it was 60.6%. Further, in the test with M14 melanoma, the growth is 86.4%.
